# Data taken from PubChem BioAssay AID1347426 (Functional Genomics Laboratory (NCATS/FGL), 2020).
# Hit rate of the full screen: of about 31,000 sequences, about 1,400 (4.5%) were called active.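 Rule for the calls: active = median seed-adjusted z-score above 1 or below -1; inactive = the rest.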 Many of the other results were omitted from the sample, so actives are more common in it than they were.
# Test: Novel Modifiers of Survival Motor Neuron (SMN) Protein: Gene Identification via Genome-wide siRNA Screen;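 note: luminescence tracks full-length SMN protein made from the SMN2 reporter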
# Conditions: HEK293T SMN2-luciferase reporter, siRNA knockdown, 72 h; actives lie on both sides
# From the text: Spinal muscular atrophy (SMA) is the most common neuromuscular autosomal recessive disorder and one of the leading genetic causes of infant death. SMA results from mutations inducing loss of function or deletion in the survival of motor neuron-1 gene (SMN1), leading to deficiency of the survival motor neuron (SMN) protein. Although a second nearly identical gene, SMN2, is retained in humans, its expression primarily produces an aberrantly spliced isoform that is largely unstable and quickly degraded. We performed a genome-wide RNAi screen using a cell-based reporter assay to identify genes and pathways that modulate SMN protein stability. The screen identified over 200 genes that led to the greatest increase or decrease in luciferase expression.
# Using HEK293T cells stably expressing a luciferase reporter that combines the promoter and splicing based cassettes in tandem with the major portion of the native SMN2 cDNA with luciferase, we performed a genome-wide RNAi screen to identify modulators of SMN protein levels. Luciferase is expressed when full-length SMN protein is generated with luminescence signal proportional to SMN protein levels. Our luciferase-based reporter assay was used to screen Ambion Silencer Select Human Druggable Genome siRNA library (10418 genes, 3 unique siRNAs per gene) using lipid-based reverse transfection.
# Briefly, 1 pmol of each siRNA was spotted to a well of a 384-well plate (Corning, Corning, NY) and 20 microL of serum-free DMEM containing […] of Lipofectamine RNAiMax (Life Technologies, Carlsbad, CA) was then added to each well. Transfected cells were maintained at 37 degrees C in 5% CO2 for 72 hours, 20 microL of ONE-Glo Reagent (Promega) was added to wells for luciferase quantification. Raw luminescence reads were normalized to Ambion(R) Silencer(R) Negative Control #2 siRNA, then log10 transformed. A robust statistical measure of median absolute deviation (MAD) to standardize siRNA activities from each screen. Common Seed Analysis was used to help prioritize clean hits as opposed to those appearing to arise from seed based off-target effects. Candidate modulators were defined as the genes having a MAD score greater than 1.0 or less than -1.0.
row,Sequence,median seed-adjusted z-score
1,CAACUGCUACCUUAGCAUATT against RNF133,0 (inactive)
2,GGUUCACGGUUCAAAAUCATT against SLC25A24,-0.0384 (inactive)
3,CGGUACUACCCAAACGUCATT against APOBEC3D,-0.0215 (inactive)
4,GGAUUUCCAGGGAUAUUUATT against CDKN2B,0.0154 (inactive)
5,GAAGGACUCUGCAUAUGAUTT against SLC2A14,-1.09 (active)
6,CCUUCAUUGAGGACCUGAATT against PTP4A3,0.354 (inactive)
7,CGCAAUAACUGUUUGGUAUTT against EGLN1,2.05 (active)
8,GGAAAUGAGUGUCUGAACATT against CHMP6,-1.81 (active)
9,CAACCAUGUUCAGUAUAGATT against SPINK9,0.392 (inactive)
10,CUAUGAUUAUAGCCGGGUATT against PTPN22,-0.0843 (inactive)
11,GAUUGAUGGGUGUAAGAAATT against SMS,0.186 (inactive)
12,GGUACGAAUGAAUACCUUUTT against PTPN4,-0.447 (inactive)
13,GCUCAUCCACUAUAACCAUTT against CA10,0.255 (inactive)
14,GAGUUCCUCUGGUCACUAUTT against TTC18,-1.15 (active)
15,GGUAUUCCUGUUCAACAAATT against ZNF235,0.348 (inactive)
16,GCAGCAUUAUAGUCGUAUUTT against PRSS7,0.0614 (inactive)
17,GGUUUGAAGGGUUGACUCATT against STK38L,0.079 (inactive)
18,UGGGAGAAGUACAACAAUATT against FAM12A,0.08 (inactive)
19,AGCUCAACGUGCUGGAUUATT against PIP5KL1,-0.819 (inactive)
20,GCACAGGUCUAAUUCGUCUTT against GRIK1,-0.31 (inactive)
21,CACUAUCUAUUCCACCUUUTT against HTR1A,0 (inactive)
22,GCUCUAUGUCUACAUCAAUTT against DAXX,0.349 (inactive)
23,AGAAGACUCUGGUAAUGUATT against WHSC1,1.17 (active)
24,ACAGCGAGGUCAAAAGAAATT against HSD11B1,-0.174 (inactive)
25,GGGACUAACAUGUACAACATT against PCDH24,0.345 (inactive)
26,GGUCGAAAAGCAAACUCAATT against PTPRN2,-0.104 (inactive)
27,CACUGACACUUACAAUGAATT against UGT3A1,0.864 (inactive)
28,GGCACGUUUUACGACAGAATT against CHEK2,0.585 (inactive)
29,CGGUUGGAGUUGGAUGACATT against TRIB3,0.00635 (inactive)
30,GUGGGAGUCGGGACAUAUATT against MAFK,1.73 (active)
